# Bioassay records from PubChem.
# Rows were chosen to be rich in hits. Some 4.5% of all compounds tested hit in one or more screens of this group.
# EBNA-1 inhibitor: blocks EBNA-1 binding to DNA; EBNA-1 DNA binding, fluorescence polarization; inhibition, % at 14.8 µM; actives 0.34% (n = 300,000); AID 1950; in the data active = inhibition above about 28%
# TPT1 inh: inhibitors of Candida albicans tRNA 2'-phosphotransferase TPT1 | inhibition, % at 5 µM | actives 0.81% (n = 300,000) | recombinant caTPT1, FP RNA substrate dephosphorylation;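 active = inhibition above the mean of all tested compounds plus 3 SD, set per screening campaign, cut at about 24% in these data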;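 note: plate controls were DMSO alone for no effect and ferristatin control at 100 nM for full effect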
# ZTA DNA inh: blocks Epstein-Barr virus ZTA, an EBNA-1 counter-screen. ZTA-DNA binding, fluorescence polarization. inhibition, % at 11 µM. actives 0.15% (n = 320,000); in the data active = inhibition above about 33%
# Target sequence (P03206 whole entry, looked up): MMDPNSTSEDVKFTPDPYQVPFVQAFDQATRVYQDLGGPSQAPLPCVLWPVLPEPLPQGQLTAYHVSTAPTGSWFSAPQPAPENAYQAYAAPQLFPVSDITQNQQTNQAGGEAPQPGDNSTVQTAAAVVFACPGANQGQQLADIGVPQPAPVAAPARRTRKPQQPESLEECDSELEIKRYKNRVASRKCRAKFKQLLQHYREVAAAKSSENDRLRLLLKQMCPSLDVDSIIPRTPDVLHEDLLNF
# Rpn11 block: inhibitors of human proteasome Rpn11; O00487; human 26S proteasome, Ub4-pepOG fluorescence polarization; 20S core pre-blocked with epoxomicin; inhibition, % at 20 µM; actives 0.59% (n = 360,000); AID 588493;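 active = inhibition at 20 µM, scaled to each plate's controls, above about 33%, limit read from the data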
# NR3A LBD binder: modulates the human NR3A ligand-binding domain. NR3A LBD differential scanning fluorimetry, Tm shift; 0% = protein alone, 100% = glycine-bound protein. Tm shift relative to glycine control, % at 25 µM. actives 2.5% (n = 340,000). AID 1259313;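 active = melting temperature shift of at least 10% of the positive control shift, at one fixed dose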
# dFosB activator: enhances mouse delta FosB homodimer DNA binding. P13346. purified delta FosB, TAMRA-CDK5 oligo fluorescence polarization; percent of positive-control signal above neutral wells. activation, % at 25 µM. actives 0.99% (n = 340,000). AID 493131;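 active = mean activation above about 17%, with every replicate also reaching it, limit read from the data, passing the limit was not always enough; inconclusive = only one of the two conditions met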
# Target sequence (P13346 whole entry, looked up): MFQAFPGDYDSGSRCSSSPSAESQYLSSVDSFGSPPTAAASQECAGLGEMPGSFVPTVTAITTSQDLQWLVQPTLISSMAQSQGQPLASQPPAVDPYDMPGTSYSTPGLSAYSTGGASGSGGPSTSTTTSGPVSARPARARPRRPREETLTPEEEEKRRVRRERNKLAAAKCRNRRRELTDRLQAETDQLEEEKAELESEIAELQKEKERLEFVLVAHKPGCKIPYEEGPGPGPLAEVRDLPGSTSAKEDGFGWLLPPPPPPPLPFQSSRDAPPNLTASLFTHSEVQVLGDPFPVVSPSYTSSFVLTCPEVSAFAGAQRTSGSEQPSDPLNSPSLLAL
# Rpn11 inh conf: confirmation of human proteasome Rpn11 inhibitors. shares compounds with Rpn11 block. purified human 26S proteasome, Ub4-pepOG fluorescence polarization; proteasome pretreated with epoxomicin. inhibition, % at 20 µM. actives 29% (n = 1,900)
# MMP-2 inh: MMP-2 (human) inhibition counter-screen; recombinant MMP-2, FRET peptide cleavage fluorescence; AID 602330; shares compounds with Rpn11 block; inhibition, % at 20 µM; actives 4% (n = 1,900);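 note: human MMP-2 activated beforehand with APMA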
# Thrombin FP: counter-screen for RPN11 inhibitors: inhibition of bovine thrombin; shares compounds with Rpn11 block; bovine thrombin cleavage of Ub4-pepOG, fluorescence polarization; inhibition, % at 20 µM; actives 13% (n = 1,900); AID 602333;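 active = mean inhibition at least 40% at 20 µM, or signal 3 deviations below plate average, so some actives read negative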;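 note: plate controls were thrombin with DMSO for no effect and buffer wells lacking thrombin for full effect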
# * = called active by the depositor; u = inconclusive; x = no result shown. Cut-off read from the data, not from the text of the source, unless noted: active = inhibition above about 40%; inactive = the rest.
SMILES,EBNA-1 inhibitor,TPT1 inh,ZTA DNA inh,Rpn11 block,NR3A LBD binder,dFosB activator,Rpn11 inh conf,MMP-2 inh,Thrombin FP
COc1ccc2oc(C(=O)Nc3nc(-c4ccccn4)cs3)c(C)c2c1,0,14,2,42*,9,-27,52*,13,9
CCCn1c(SCC(=O)N2CCCC(C)C2)nnc1-c1ccccn1 (stereo unspecified),2,1,18,3,0,-1,x,x,x
CCOc1ccc(C(=O)CCC(=O)N2CCC(C(=O)OC)CC2)cc1,-2,11,11,48*,0,-5,37,5,21
COC(=O)c1ccc(COc2ccc(/C=C(\C#N)c3nc4ccccc4[nH]3)cc2OC)o1,2,3,10,138*,7,5,127*,-150,90*
CCC(C)NC(=O)C1c2cc(OC)c(OC)cc2C(=O)N(C)C1c1ccc(OC)cc1 (stereo unspecified),9,1,-18,-5,3,-1,x,x,x
Cc1ccccc1OCc1nc(-c2ccc(NC(=O)c3ccco3)cc2)no1,-4,-1,3,8,1,3,x,x,x
CC(=O)N1C[C@H]2CON(C)[C@H]2C[C@H]1c1cccc(-c2cc(Cl)cc(Cl)c2)c1,x,x,x,-1,x,x,x,x,x
COCCn1c(N)c(Sc2ccc([N+](=O)[O-])cc2)c(=O)[nH]c1=O,9,0,14,-1,2,-3,x,x,x
O=C(C[C@H]1C[C@H](C(=O)N2CCOCC2)[C@@]2(CCC3CCCC3)c3[nH]c4cc(-c5ccco5)ccc4c3CCN2C1=O)NCCC1=CCCCC1,x,x,x,38*,-9,0,2,-24,-6
COc1cc(/C=C2/C(=O)NN(c3ccc(Cl)cc3)C2=O)ccc1OC(=O)c1ccco1,-1,0,4,10,-1,-7,x,x,x
Cc1cc(NCCCCCCCNc2cc(C)nc3cc([N+](=O)[O-])ccc23)c2ccc([N+](=O)[O-])cc2n1,x,x,x,95*,-1,-6,85*,76*,11
CCN(CC)c1cc(C(F)(F)F)nc(-c2ccccn2)n1,16,2,-8,144*,-1,-6,-11,-12,-21
Cn1cnnc1SCC(=O)Nc1ccc2nc(SCc3ccccc3)sc2c1,-5,0,-2,64*,-28,-12,-7,-8,-6
COc1ccc2nc(C)cc(N/N=C/c3ccc(F)cc3)c2c1,8,1,9,69*,0,-20,4,-27,-41
CC(=O)NC(C(=O)N1CCC(c2nc3ccccc3s2)CC1)C(C)C (stereo unspecified),-7,-1,-6,-9,1,-8,x,x,x
C=C(CN(C)C)C(=O)c1ccc2c(c1)OCO2,x,x,x,6,2,0,x,x,x
FC(F)(F)c1cnc(Sc2nnc(-c3cccs3)n2CC2CCCO2)c(Cl)c1 (stereo unspecified),-1,-1,3,-4,-7,-4,x,x,x
CCC(C)Sc1ccc(-c2nc3cc(C)ccn3c2NC2CCCCC2)cc1 (stereo unspecified),x,x,x,115*,-10,9,9,-43,-2
CCCc1nc(SCC(=O)Nc2nnc(SCC)s2)c2c(=O)n(C)c(=O)n(C)c2n1,2,-2,3,-1,-2,3,x,x,x
OCc1ccccc1-c1cccc2nccn12,x,x,x,-33,x,x,x,x,x
CCn1c(=O)c(C(=O)Nc2ncccc2C)c(O)c2ccccc21,-1,2,-16,-8,0,-34,x,x,x
Cc1cccc(NC(=S)NNC(=O)c2ccccc2Br)c1,10,1,6,-3,-3,-7,x,x,x
COc1cccc(NC(=O)CN(C)C(=O)c2ccccc2OCC(=O)Nc2cccc(C(F)(F)F)c2)c1,-10,-2,-9,1,0,-10,x,x,x
CCCCn1c(NC(=O)CC)c(C#N)c2nc3ccccc3nc21,6,3,22,189*,0,-12,38,-19,-17
COc1cc(C=C2CCCC(=Cc3ccc(OCC4CO4)c(OC)c3)C2=O)ccc1OCC1CO1 (stereo unspecified),x,x,x,51*,x,x,5,-12,-15
SMILES,EBNA-1 inhibitor,TPT1 inh,ZTA DNA inh,Rpn11 block,NR3A LBD binder,dFosB activator,Rpn11 inh conf,MMP-2 inh,Thrombin FP
Cc1ccc(NC(=O)CNc2cccc(S(=O)(=O)N3CCCCC3)c2)cc1F,10,0,3,1,-1,0,x,x,x
Cc1c(C(=O)N2CCOCC2)sc(NC(=O)c2ccc3c(c2)OCO3)c1C#N,5,4,0,41*,-2,-1,-4,5,-17
CCOc1ccc(NC(=O)CN(C)Cc2ccc3c(c2)OCO3)cc1S(=O)(=O)N1CCCC1,x,x,3,9,-1,-14,x,x,x
CC(=O)Oc1ccc(Cn2c(C)c(C(=O)NCc3cccc(C(F)(F)F)c3)sc2=O)cc1,x,x,x,10,x,x,x,x,x
CC(C)S(=O)(=O)C1=NSC2=NC(=O)/C(=C\c3ccc(-c4ccccc4)o3)C(=N)N21,-5,12,0,51*,7,-4,36,14,20
Cc1cc(/C=C(/C#N)c2nc3ccccc3[nH]2)c(C)n1-c1ccccc1C(=O)O,-6,24,-6,55*,1,-12,75*,-3,51*
CC(C)=C(NC(=O)c1ccccc1)C(=O)Nc1cccc(C(=O)O)c1,-4,-1,-21,-2,-1,1,x,x,x
NS(=O)(=O)c1ccc(N/C=C\C(=O)c2ccc3ccccc3c2)cc1,-3,11,9,45*,3,-2,67*,38,-12
O=C(/C=C/c1ccc([N+](=O)[O-])cc1)c1ccccc(=O)c1O,x,x,x,42*,0,-7,-2,-2,-15
Cc1cc(C)cc(OCC(=O)OCC(=O)N(CC(C)C)c2c(N)n(Cc3ccccc3)c(=O)[nH]c2=O)c1,2,-1,3,2,-1,1,x,x,x
N#CCC(=O)N/N=C/c1ccccc1Cl,3,-3,-5,53*,-2,1,-15,13,-13
Cc1nc2ccc(NC(=O)c3ccc([N+](=O)[O-])cc3[N+](=O)[O-])cc2s1,4,4,-5,-2,0,-3,x,x,x
COc1ccccc1N(C)c1cc2c(c3c1ccn3C)C1CCC2O1 (stereo unspecified),x,x,x,42*,x,x,-8,-57,3
Nc1ncnc(Sc2ccc(Cl)cc2)c1[N+](=O)[O-],7,-1,13,44*,1,2,1,28,8
Cc1c(C(=O)O)cccc1-n1c(C)cc(/C=N/NC(=O)c2cc3ccccc3o2)c1C,5,-1,-1,22,0,-1,x,x,x
COc1cccc(-c2nn(C)c3sc(C(=O)NCCCN(C)Cc4ccccc4)cc23)c1,-4,-5,-6,88*,-2,-23,-17,-10,-17
O=C(NCCCCc1ccccc1)c1ccccc1Br,2,-1,5,-4,0,x,x,x,x
